# Measurements published in PMC12136788.
# Substitutions are numbered along the chain they refer to. The full ranking holds about 24,000 sequences; the median of “enrichment r” is about 0.99, and the highest 2% start at about 3.7. Shown is part of a subset that was picked to be rich in the highest values.
# T1: UNK ZnF1-3 (human, UniProt Q9C0B0 31-174)
# T1 sequence: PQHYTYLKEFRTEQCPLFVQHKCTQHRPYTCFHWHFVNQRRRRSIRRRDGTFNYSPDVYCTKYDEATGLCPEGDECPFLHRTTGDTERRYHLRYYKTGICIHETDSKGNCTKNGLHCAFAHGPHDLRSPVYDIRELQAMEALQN
# B1: chr7:149068622:149068623:-_ENSMUSG00000025139_ENSMUST00000001950|mus_hu|mus_mus_mus_hu_False|68_108 (ssRNA)
# RNA: GGGAGUUCUACAGUCCGACGAUCGUGCAGGUACUGAGUGUGGCUUGUGGUCUGUCCUGGGUUAGAGCUGCUGGUAACACGGAACAUACCAUCUAGAACGUUCCAGUCCCGCCUGACACCUUCAUUCCCAAUGGAGAAGAAAUCCAACAGAGGAUUGAGCAUCA
# B2: chr2:5814250:5814251:-_ENSMUSG00000025816_ENSMUST00000102981|mus_hu|mus_mus_mus_hu_True|58_58 (ssRNA)
# RNA: GGGAGUUCUACAGUCCGACGAUCUUCCUUUCCGGUUUCUGAAUUUCUGGUAGAACUGCACAGAAUGGUUUGAUAACUUCUAAAAACUUGAUGCCCAUGGCUGCUGCUGGGGAGGCCCAGGGGGAAACCGCGGCCUCGGCGCUGCAACAGAGGAUUGAGCAUCA
# B3: 97007495_97007615_238_CDS_ENSG00000121152_ENST00000240423|human|control|control (ssRNA)
# RNA: GGGAGUUCUACAGUCCGACGAUCCAAUAAGCGAGGUGAGUCAGUGCUGAACUGCAGAUCAAAGACCCUCGAGCGCCUCCGCUGCAGCCGCUCCUUCUCAUCGUCAUUCUGAGGAAAGUCUUCGAGGACUGGGGUGCCAGGAAUCAACAGAGGAUUGAGCAUCA
# B4: 96635784_96638769_164_5pUTR_ENSMUSG00000020876_ENSMUST00000107661|mouse|control|control (ssRNA)
# RNA: GGGAGUUCUACAGUCCGACGAUCCCACAAGCCCAUGGGAAGGGCACAUAGGUGUUCGAGGAAGCUCUUCCGCCUGACAGAAAACCUGUCCCGUCCAUCAAGCAGCUGUUCUCAUUUUUCAGUCGGUAACCCACUCCUUUCACCCAACAGAGGAUUGAGCAUCA
# B5: chr12:39756943:39756944:-_ENSG00000139116_ENST00000544797|hu_mus|hu_hu_hu_mus_False|28_68 (ssRNA)
# RNA: GGGAGUUCUACAGUCCGACGAUCGGUUUGGCUGUUACCCCCAAGGGAAUCCUGCAAGAGUCUUGUCAGCUUGGAAUCUCUGUAAGGGACAUGGGUGGCUCUCUUGCUCUUGUCUCCCAAGGCGCUGAUUACAUUCCCAAGAGCCAACAGAGGAUUGAGCAUCA
# B6: chr16:45382771:45382772:-_ENSMUSG00000022661_ENSMUST00000163230|mus_mus|mus_mus_mus_hu_True|38_48 (ssRNA)
# RNA: GGGAGUUCUACAGUCCGACGAUCCUGGGUCAUGUUAUAAGACAAAUGGACAGGGAGGGCAUGCUUCUCAAAAAAUGUGAGCUAUUGACUAAGACUAACAAUAUUGCUCUAGCUAUAAAAAUAAGUUAAAUGAAUAAGUUAAGACAACAGAGGAUUGAGCAUCA
# B7: chr16:45382771:45382772:-_ENSMUSG00000022661_ENSMUST00000163230|mus_mus|mus_mus_mus_hu_True|38_38 (ssRNA)
# RNA: B6 RNA with A87U
# B8: chr4:76721835:76721836:+_ENSG00000138768_ENST00000264904|hu_mus|hu_hu_hu_mus_True|8_28 (ssRNA)
# RNA: GGGAGUUCUACAGUCCGACGAUCGUUUGGCUGGGGUUUCUGAGACGCUCUGGAAUAUAACUCAUGUUUGCUAAUAAAUCCUAGUUUCUCUAUGAAAUUCUCUUUGCAAUCCUCUUCCUCUAUUAGUGUUUUAGCUUUCUCUUUCAACAGAGGAUUGAGCAUCA
# B9: chr4:76721835:76721836:+_ENSG00000138768_ENST00000264904|hu_mus|hu_hu_hu_mus_True|18_28 (ssRNA)
# RNA: GGGAGUUCUACAGUCCGACGAUCGUUUGGCUGGGGUUUCUGAGACGCUCUGGAAUAUAACUCAUGUUUGCUAAUAAAUCCUAGUUUCUCUAUGAAAUUCUCUUUGCAAUCCUCUUCUCAAUCAGUUUGCUUUAGUUUCUCUUUCAACAGAGGAUUGAGCAUCA
# B10: chr19:16212804:16212805:+_ENSG00000167460_ENST00000300933|hu_mus|hu_hu_hu_mus_False|38_98 (ssRNA)
# RNA: GGGAGUUCUACAGUCCGACGAUCAACAAUUCUGGAGAAGAACAUCAAUGUAACAUGGAACAGCAUUAAAGCUCAGUCAGAAGGCACAUGGGCAACAAUGACUAUUUCAGCAUUCUCGCUUGGAAUGCUUAAAGACAAUCUGUUCAACAGAGGAUUGAGCAUCA
# B11: chr16:45382771:45382772:-_ENSMUSG00000022661_ENSMUST00000163230|mus_mus|mus_mus_mus_hu_True|18_38 (ssRNA)
# RNA: B6 RNA with A87U, A117U, U121A, A123U, G124A, U125A, U126G
# B12: chr16:45382771:45382772:-_ENSMUSG00000022661_ENSMUST00000163230|mus_mus|mus_mus_mus_hu_True|38_78 (ssRNA)
# RNA: B6 RNA with G57A, C66U, A87U
# B13: chr3:10015032:10015033:+_ENSMUSG00000027533_ENSMUST00000029046|mus_mus|mus_mus_mus_hu_True|1_28 (ssRNA)
# RNA: GGGAGUUCUACAGUCCGACGAUCGUUUUUACCAUCACAAGUGAUGAUACAAUCUGGCUUGGCCAUUGCGCCCAUUUUUCGCAAAGCUAUUCCCACUCCUAGCUCCUUCAUGUACUCAUCAAAGCCUUUGCUGUCCAUCAGGCGCAACAGAGGAUUGAGCAUCA
# B14: chr7:151048522:151048523:+_ENSG00000013374_ENST00000566856|hu_mus|hu_hu_hu_mus_True|18_78 (ssRNA)
# RNA: GGGAGUUCUACAGUCCGACGAUCCUGUUUCUUAUUUAUUACGAUCUUGAUGUAAUUUUCUUGAAGUCCGAAAGUUUCAGCUAUUUGACACCUCAGGUCUCUACCAGUGACAUGCAAUCGGGUCUCCAACAAGCUUUUCUUAUCCAACAGAGGAUUGAGCAUCA
# B15: 193332725_193333477_540_CDS_ENSG00000198836_ENST00000392438|human|control|control (ssRNA)
# RNA: GGGAGUUCUACAGUCCGACGAUCCCACUGAUCAAAAGUCUUUUUGGCUGUGUAGCCACCCCCAACAGCCGAUCCUAGUAUGAGAUAGCGAAGUUUUAAGAGUCUCGUAGCUAAUCUUGCUGGCCAAAAAUUCCUGCGAGGCUGCAACAGAGGAUUGAGCAUCA
# B16: chr19:7991675:7991676:-_ENSG00000104980_ENST00000595831|hu_hu|FALSE|FALSE (ssRNA)
# RNA: GGGAGUUCUACAGUCCGACGAUCCCAAAUCUCAGGCUUAUGCACAAGAUGGAAGAGCACUGUUAAAAUUAAAAAAUGGACCUAAAGUGGCUUGGCUGACGUGGCUAGCGGGCCACUGAGCCGCGGGUCCCGGGUCCCACCCUGCAACAGAGGAUUGAGCAUCA
# B17: chr19:7991675:7991676:-_ENSG00000104980_ENST00000595831|hu_hu|motif|central (ssRNA)
# RNA: B16 RNA with U82G, A83G
# B18: chr11:46405157:46405158:+_ENSG00000110492_ENST00000395566|hu_hu|hu_hu_hu_mus_False|1_98 (ssRNA)
# RNA: GGGAGUUCUACAGUCCGACGAUCCCCUCCCCACUUUGGCUGGGGAGUGUGGGCGUGAGAGGACAGGCGUGAUUGACAGAGCUGACAGGAAGACAAAAGGCACUGGUGGGUUAUAUCUUGGGCCUGUGGGAGAGGAGGCGUGGGCAACAGAGGAUUGAGCAUCA
# B19: chr9:100883651:100883652:-_ENSG00000106789_ENST00000375077|hu_mus|FALSE|FALSE (ssRNA)
# RNA: GGGAGUUCUACAGUCCGACGAUCUCCCAAGGCAAGAAGGAAGGAGCCGAGGGCGGCUUUGCUGCUUGGGUGGUCACUGUGUCAGGGGGCAGUGUUGCUCCAUUAGCCCAAGAACAUAAAAACAUAAUCUUAAAAAAAUAUGACCAACAGAGGAUUGAGCAUCA
# B20: chr7:54825262:54825263:-_ENSG00000132432_ENST00000352861|hu_hu|motif|central (ssRNA)
# RNA: GGGAGUUCUACAGUCCGACGAUCCCGACUUGGCUCAACAAACUGCAUUACCUGAUCCAUGACUGCCUACCCAACCGACACCGGAAAUGCCAGGGACACGUAGCACUGGAGCUUGCUGAUGGAGGCCCACCGGAACCGGAAUCCCAACAGAGGAUUGAGCAUCA
# B21: chr1:129704038:129704039:+_ENSMUSG00000026349_ENSMUST00000027587|mus_mus|FALSE|FALSE (ssRNA)
# RNA: GGGAGUUCUACAGUCCGACGAUCAGGCCAAAGCUGCCCUCCAAGUGUCGGUUGGCCUGCAUUAAUUACAGCUGUGCCUGCACACUUGUCUCAACAUCAAGUACUGAGGGAAAACGGGAAUGCACUCUGCCUCUGGUCAGUACACAACAGAGGAUUGAGCAUCA
# B22: chr10:110404880:110404881:-_ENSMUSG00000035798_ENSMUST00000041723|mus_hu|motif|central (ssRNA)
# RNA: GGGAGUUCUACAGUCCGACGAUCGUUUUUGUGAUACUUGUCACCAAGGUUAACUGAAACAUUGAAUGUUAAAAGCAAUCGGGUUGGAUCCACACUAUGUGUUCUAUAUGCUGCCCACAUUAAAGGCGUCAUUCCAUUCUGAUCCAACAGAGGAUUGAGCAUCA
# Molecular target: T1, UNK ZnF1-3
# Assay: nsRBNS (natural sequence RNA bind-n-seq); RBNS binding buffer (assumed for nsRBNS): 25 mM Tris pH 7.5, 150 mM KCl, 3 mM MgCl2, 0.01% Triton X-100, 500 ug/ml BSA, 20 U/ml SUPERase-In, 4 C; UNK is unkempt and MSI1 is Musashi-1; names of the RNAs are library labels; protein concentration not given here; high values mean tight binding
row,Binder,binding signal [enrichment R]
1,B1,0.783
2,B2,1.21
3,B3,1.1
4,B4,1.14
5,B5,0.792
6,B6,8.11
7,B7,16.7
8,B8,0.588
9,B9,0.475
10,B10,1.15
11,B11,10.5
12,B12,13.9
13,B13,0.662
14,B14,0.639
15,B15,1.11
16,B16,4.68
17,B17,3.81
18,B18,2.22
19,B19,2.88
20,B20,1.13
21,B21,0.746
22,B22,0.601
